The text below walks through data of PubChem BioAssay (EPA / NIEHS).

Active and inactive are the calls of the source. The calls were made as follows: active = hit-call score of the fitted dose curve at least 0.9, where 1 is the maximum; inactive = score below 0.9.

A short description of the test: APR_HepG2_NuclearSize_72hr: Apredica 72-hour HepG2 Assay for Nuclear Size (AID 2282925). The conditions noted are these: high-content imaging, actives raise or lower the signal. Here is the method:
APR_HepG2_72hr is a cell-based, multiplexed-readout assay that uses HepG2, a human liver cell line, with measurements taken at 72 hours after chemical dosing in a 384-well plate.APR_HepG2_NuclearSize_72hr is one of 10 assay component(s) measured or calculated from the APR_HepG2_72hr assay. It is designed to make measurements of cell phenotype, a form of morphology reporter, as detected with fluorescence intensity signals by HCS Fluorescent Imaging technology.Data from the assay component APR_HepG2_NuclearSize_72hr was analyzed into 1 assay endpoint. This assay endpoint, APR_HepG2_NuclearSize_72hr, was analyzed with bidirectional fitting relative to DMSO as the negative control and baseline of activity. Using a type of morphology reporter, measures of all nuclear dna for gain or loss-of-signal activity can be used to understand the signaling at the nuclear-level. Furthermore, this assay endpoint can be referred to as a primary readout, because this assay has produced multiple assay endpoints where this one serves a signaling function. To generalize the intended target to other relatable targets, this assay endpoint is annotated to the cell morphology intended target family, where the subfamily is organelle conformation.
Cells were treated with dimethyl sulfoxide (DMSO) as a solvent control at a final concentration of 0.5% v/v or with compounds in DMSO with a resulting final DMSO concentration of 0.5% v/v. Compound treatment was done at concentrations of 0.39, 0.78, 1.56, 3.12, 6.24, 12.5, 25, 50, 100, and 200 uM in duplicate on each plate. Cells were treated with compounds for 1, 24, or 72 hr. Carbonyl […] m-chloro-phenylhydrazone (CCCP) and taxol were used as positive controls for mitochondrial function and cytoskeletal stability, respectively; DMSO served as the negative control for this experiment. Cells were fixed by the direct addition of 50 uL formaldehyde in Hank's Balanced Salt Solution (HBSS) to a final concentration of 3.7%. After incubation in the fixation medium for 30 min at room temperature (293-298 K), cells were rinsed twice with HBSS and treated with cell permeabilization buffer (16 uL of 0.5% Triton X-100) for 10 min at room temperature (293-298 K) before labeling. For mitochondrial membrane potential and mitochondrial measurements, pre-fixed cells were incubated with 50 uL of MitoTracker Red CMXRos (Invitrogen) at a concentration of 250 nM for 30 min before fixation. In the remaining cases, post-fixed cells were labeled by incubation with a multiplexed mixture of primary antibodies in HBSS for 60 min at room temperature (293-298 K) to detect immunoreactivity of c-Jun (1:500), phospho-histone H3 (1:100), phospho-histone H2A.x (1:200), p53 (1:400), alpha-tubulin (1:200) and Hoechst 33342 (2 ug/mL). Cells were labeled for multiplexed imaging on two separate plates: a) Hoechst 33342, MitoTracker Red, phospho-histone H3, and alpha-tubulin, and b) Hoechst 33342, phospho-histone H2A.x, and c-Jun. A final rinse with HBSS (50 uL) was performed before analysis. The primary and secondary antibodies for the proteins were phospho-histone H3 (rabbit anti-phospho-histone H3 and FITC-donkey anti-rabbit IgG), phospho-histone H2A.x (mouse anti-phospho-histone H2A.x and FITC-donkey anti-mouse IgG), c-Jun (rabbit anti-phospho-c-Jun and Cy3-donkey anti-rabbit IgG), p53 (sheep anti-p53 and Cy5-donkey anti-sheep IgG), alpha-tubulin (mouse anti-alpha-tubulin and Cy5-donkey anti-mouse IgG). These antibodies are available as the CellCiphr HepG2 assay kit (Millipore).Digital images of each well were captured using a Cellomics ArrayScan VTI (Thermo Scientific Cellomics) (0.8 NA objective, 0.63x optical coupler, and XF-93 filter set) at 20x magnification. The images were acquired using the autofocus feature of the ArrayScan instrument, which entails the following steps. First, the camera focuses on channel 1 (Hoechst 33342), where nuclei are identified. Second, a Z offset of 1 um is used for capturing mitochondria (MitoTracker Red). […]
As for `COc1cc(Cl)c(OC)cc1Cl`, the compound was called inactive.
`C=C(C)CN(CC)c1c([N+](=O)[O-])cc(C(F)(F)F)cc1[N+](=O)[O-]`: the compound was called inactive.
The result for `CCOP(=S)(OCC)Oc1nc(Cl)n(C(C)C)n1` reads “inactive”.
For `CC(C)NC(=O)N1CC(=O)N(c2cc(Cl)cc(Cl)c2)C1=O`, the outcome was inactive.
The result for `O=C1C2CC=CCC2C(=O)N1SC(Cl)(Cl)Cl` (stereo not given) reads “inactive”; that for `CC(C)C1(C)N=C(c2ncccc2C(=O)O)NC1=O` (stereo not given), “inactive”.
The result for `Cc1cc(C)nc(Nc2ccccc2)n1` reads “inactive”; that for `COCC(=O)N(c1c(C)cccc1C)C(C)C(=O)OC` (stereo not given), “inactive”.
With `CCCCC(O)(Cn1cncn1)c1ccc(Cl)cc1Cl` (stereo not given) the entry was “inactive”; with `CO/N=C(/C1=NOCCO1)c1ccccc1Oc1ncnc(Oc2ccccc2Cl)c1F`, “inactive”; with `CC(C)N1C(=O)N(c2ccccc2)CSC1=NC(C)(C)C`, “inactive”.
As for `OC(c1ccc(Cl)cc1)(c1ccc(Cl)cc1)C(Cl)(Cl)Cl`, the outcome was inactive.
`COP(=S)(OC)SCn1nnc2ccccc2c1=O`: the compound was classed as inactive.
With `CC(C)N1C(=O)c2ccccc2NS1(=O)=O` the entry was “inactive”.
For the compound `COC(=O)NC(=S)Nc1ccccc1NC(=S)NC(=O)OC`, the call was inactive.
Regarding `Cc1cnc(C2=NC(C)(C(C)C)C(=O)N2)c(C(=O)O)c1` (stereo not given), the outcome was inactive.
In the case of `Clc1nc(Cl)nc(Nc2ccccc2Cl)n1`, the outcome was inactive.
The result for `CCOc1nc(F)cc2nc(S(=O)(=O)Nc3c(Cl)cccc3Cl)nn12` reads “inactive”; that for `COCC(C)N(C(=O)CCl)c1c(C)csc1C` (stereo not given), “inactive”; that for `O=P(O)(O)CCCl`, “inactive”.
The result for `CCSC(=O)N1CCCCCC1` reads “inactive”; that for `O=c1n(Cl)c(=O)n(Cl)c(=O)n1Cl`, “inactive”.
With `CN=C=S` the entry was “inactive”.
With `CCOc1nc(C(Cl)(Cl)Cl)ns1`, the outcome was inactive.
With `N#CN=C1SCCN1Cc1ccc(Cl)nc1` the entry was “inactive”; with `CNC(=O)N(C)c1nnc(C(C)(C)C)s1`, “inactive”; with `CCN(CC)c1nc(C)cc(OP(=S)(OC)OC)n1`, “inactive”.
With `CCCCOCN(C(=O)CCl)c1c(CC)cccc1CC` the entry was “inactive”.
`CCOC(=O)C(C)OC(=O)c1cc(Oc2ccc(C(F)(F)F)cc2Cl)ccc1[N+](=O)[O-]` (stereo not given): the compound was called inactive.
As for `Nc1c(Cl)c(F)nc(OCC(=O)O)c1Cl`, the call was inactive.
The result for `CCNP(=S)(OC)O/C(C)=C/C(=O)OC(C)C` (stereo not given) reads “inactive”; that for `Nc1c(Cl)c(Cl)nc(C(=O)O)c1Cl`, “inactive”.
`CCCC(=NOCC)C1=C(O)CC(CC(C)SCC)CC1=O` (stereo not given): the call was inactive.
In the case of `Cn1c(-c2ccccc2)cc(-c2ccccc2)[n+]1C`, the call was inactive.
The result for `CC(C)Oc1cccc(NC(=O)c2ccccc2C(F)(F)F)c1` reads “inactive”; that for `N#Cc1c(Cl)cccc1Cl`, “inactive”.
Turning to `CNC(=O)Oc1cccc2ccccc12`, the compound was classed as inactive.
The result for `CCNC(=O)NC(=O)C(C#N)=NOC` reads “inactive”; that for `CCN(CC)C(=O)C(C)Oc1cccc2ccccc12` (stereo not given), “inactive”; that for `CC1(C)CCC(=Cc2ccc(Cl)cc2)C1(O)Cn1cncn1` (stereo not given), “inactive”.
